An excerpt weighted towards active compounds, which were near 7.1% of everything screened.
SW480 rereplic = DNA re-replication induction in SW480 cells. Potency, µM (titrated, usually from 46.1 µM), without a hit: top-dose re-replication activation, hits mostly activators. 340,000 compounds, 1.8% hits. SW480 DNA re-replication, Hoechst DNA content imaging, 48 h. AID 624297; further: potency means the concentration at half of the fitted maximal effect; % of control where 0% means no effect; nearly all actives have a fitted effect of over 55% in size
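Readout is total intensity of Hoechst-stained nuclei, excited at 405 nm and collected at 500-530 nm. Compound treatment lasted 48 hr at 37 C in 5% CO2 before staining.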
ATXN2 expr inh = reduces ATXN2 reporter expression in HEK-293 cells; HEK-293 ATXN2-luciferase reporter, luminescence, 24 h; Potency, µM (series often up to 57 µM), for the others: at the highest dose activity change, negative = inhibition, most hits filed as inhibitors; AID 1745845; 360,000 compounds, 0.72% hits; further: potency means the concentration at half of the fitted maximal effect; on the % scale 0 is the no-effect control and ±100 the full control effect; nearly all actives have a fitted effect of over 55% in size
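ATXN2-luciferase reporter cells (luciferase flanked by upstream and downstream ATXN2 gene portions) were treated 24 h at 37 °C with compounds at up to 57 uM. SteadyGlo luminescence gave expression; GF-AFC fluorescence gave viability.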
MCF10A rereplic = induces DNA re-replication in MCF 10a normal breast cells; AID 624296; Potency, µM (doses to about 46.1 µM), for the others: top-dose activity, positive = re-replication, hits mostly activators; MCF 10A DNA re-replication, Hoechst nuclear intensity, 48 h; 350,000 compounds, 2.9% hits; further: potency means the concentration at half of the fitted maximal effect; % of control where 0% means no effect; nearly all actives have a fitted effect of over 50% in size
IL1B secr inh = blocks inflammasome-driven IL-1 beta release. THP-1 LPS/ATP IL-1B secretion, AlphaLISA, 16 h; hits give low values. activity change, % at 57.5 µM. 360,000 compounds, 4.7% hits; in the data active means activity change below about -50%; inconclusive means mostly about -30% to -49%; further: on the % scale 0 is the no-effect control and ±100 the full control effect
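Secreted IL-1B measured by AlphaLISA bead assay after 16 h compound exposure of THP-1 cells; compounds (final up to 57.5 uM) added 1 h before LPS (250 ng/mL) and ATP (1.25 mM) stimulation; lower signal means less secretion.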
ATXN viability = cell viability loss in ATXN counter-screen | S2 cells (HEK-293 line with an ATXN2-luciferase reporter) viability, CellTiter-Fluor protease fluorescence, 24 h | Potency, µM (highest dose often 56.7 µM), most hits filed as cytotoxic | 400,000 compounds, 0.49% hits; further: potency means the concentration at half of the fitted maximal effect; nearly all actives have a fitted effect of over 40% in size
PINK1 expr mod = PINK1 expression modulation; Potency, µM (doses to about 76.6 µM), for the others: at the highest dose activation (PINK1 increase), most hits filed as activators; PINK1 immunofluorescence, high-content cytometry, 24 h; 410,000 compounds, 0.2% hits; active means well fitted activation curve with a large enough effect; inconclusive means small, poorly fitted or top-dose-only effect; cell line not stated here; further: potency means the concentration at half of the fitted maximal effect; % of control where 0% means no effect; nearly all actives have a fitted effect of over 65% in size
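Decision-based qHTS: stable cells, 24 h exposure to five compound concentrations, CCCP as control. Fixed cells stained for PINK1 plus nuclear, mitochondrial and cell markers, cytometer read.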
* = called active by the depositor; i = inactive; u = inconclusive; x = no result shown; [ ] = dose if it differs, or a comment. Unless noted, the call rests on the fitted dose curve; in most records, active means well fitted curve in the direction sought with a large enough effect; inconclusive means small, poorly fitted or top-dose-only effect, or another doubt; inactive means no such curve, though single readings can be large; an effect the other way counts as inactive or inconclusive.

SMILES	SW480 rereplic	ATXN2 expr inh	MCF10A rereplic	IL1B secr inh	ATXN viability	PINK1 expr mod
COc1cc(O)c(C(CC(=O)N2CCCCC2)c2ccc3c(c2)OCO3)c(OC)c1 (configuration not stated)	-3%	2%	7%	-11	i	2%
CCOC(=O)c1sc(NC(=O)c2cc(-c3ccccc3)nc3ccccc23)c(C#N)c1C	0%	u	2.6µM*	-62*	u	u
COc1cccc2c(SCC(=O)N/N=C/c3ccc(O)c(O)c3)cc(C)nc12	u	25%	8%	-64*	i	-1%
CCc1ccc(NC(=O)CCc2ccc(C)o2)cc1	u	8%	16µM*	0	i	3%
C/C(=N\NC(=O)C1CCCN(S(=O)(=O)c2ccccc2)C1)c1ccccn1 (configuration not stated)	5%	8.9µM*	u	92	u	1%
Cc1ccc2cc(CN(CCN(C)C)C(=S)Nc3ccccc3)c(=O)[nH]c2c1C	u	-3%	-1%	-85*	i	2%
COc1ccc(-n2nc(C(N)=O)c3c2C(=O)N(c2ccc(N4CCCCC4=O)cc2)CC3)cc1	x	5%	x	x	x	x
COc1cccc(N2CCN(C(=O)c3ccc(C)c(NC(=O)c4nsc5ccccc45)c3)CC2)c1	x	10%	x	x	i	2%
Cc1ccc2nc(SCC(=O)Nc3ccc(F)c([N+](=O)[O-])c3)[nH]c2c1	-12%	-8%	u	-64*	i	u
C=CCn1c(C)cc(C(=O)CSc2nnc3n(CCC)c(=O)c4ccccc4n23)c1C	-5%	17%	-4%	5	u	1%
Cc1cnc(-n2ncc(C(=O)N(C)CC3CCCN(C)C3)c2C2CC2)nc1-c1cccs1 (configuration not stated)	x	x	x	x	i	0%
COc1cccc(-c2ccc3ncnc(N(C)C)c3c2)c1	x	x	x	x	x	5%
O=[N+]([O-])c1ccc(COc2cccc(CN3CCCC3)c2)cc1	-30%	1%	-37%	-22	i	-1%
Cc1ccc(Nc2nc3ccccc3nc2Nc2c(C)n(C)n(-c3ccccc3)c2=O)cc1	-4%	3%	1.8µM*	14	i	2%
COCCn1c(C)cc(O)c(C(c2ccccc2OC)N2CCN(c3ccccc3)CC2)c1=O (configuration not stated)	x	x	x	x	x	0%
COc1ccc(-c2ccc(C(=O)C3CC3)cc2)cc1	-1%	66%	6%	-8	i	2%
CC(=O)NCc1nc2cccnc2n1Cc1ccccc1	x	x	x	x	x	1%
O=C(c1cccc([N+](=O)[O-])c1)N1CCN(c2cccc(Cl)c2)CC1	u	-17%	16µM*	-3	i	0%
Cc1ccc(CN2CC(C(=O)Nc3ncc(C)s3)CC2=O)cc1 (configuration not stated)	-1%	16µM*	4%	2	i	7%
Cc1nc(N2CCCCC2)c2c(-c3cccs3)csc2n1	2%	-22%	21µM*	14	i	6%
O=C(/C=C/c1ccnc2ccccc12)c1cccs1	u	-93%	9.2µM*	-118*	u	-1%
Cc1ccc2nc(Cl)c3cc(C(=O)NC4CCCCC4)sc3c2c1	x	x	x	x	x	2%
COc1ccc(Br)cc1CNC(=O)CCc1nc(-c2ccc(C)cc2)no1	-2%	-11%	0%	6	i	18%
CC(=O)Nc1cccc(NC(=O)C(=O)NCCc2csc3nc(-c4ccccc4F)nn23)c1	x	11%	x	x	i	2%
CCOC(=O)C1=C(N)Oc2cc(O)ccc2C1c1cccc([N+](=O)[O-])c1 (configuration not stated)	u	-18%[11.3 µM]	8.2µM*	-97*	i	3%
SMILES	SW480 rereplic	ATXN2 expr inh	MCF10A rereplic	IL1B secr inh	ATXN viability	PINK1 expr mod
CCN(C(=O)c1cc2c(s1)-c1ccccc1OC2)c1cccc(C(F)(F)F)c1	x	6%	x	x	i	2%
COc1ccccc1-n1c(=O)oc2ccc(Cl)cc2c1=O	15%	-26%	6.5µM*	-20	u	u
O=S(=O)(C/C(=C/CO)S(=O)(=O)c1ccccc1)c1ccccc1	1.2µM*	u	0.82µM*	-106*	20µM*	9%[38.3 µM]
COC(=O)c1sccc1S(=O)(=O)N(CC(=O)NCc1ccc(F)cc1)c1ccc(Cl)cc1	x	-2%	x	x	u	0%
O=C(c1ccco1)N1CCN(C(=O)c2ccco2)CC1	x	15%	x	-6	i	5%
O=C(c1ccc(Sc2cccc(Cl)c2)c([N+](=O)[O-])c1)N1CCN(c2ccccn2)CC1	u	x	2%	-124*	i	-2%
O=C(CSc1nc(CCC2CCCC2)nc2ccccc12)NCc1ccc2c(c1)OCO2	-3%	-18%	10µM*	-9	u	2%
CCCCCCN1CC(=O)N2Cc3[nH]c4ccccc4c3C[C@H]2C1=O	6%	0%	16%	-58*	i	4%
COc1cc(C2C(=O)N(C3CCCCCC3)CC(=O)N2CCC2=CCCCC2)ccc1OC(C)C (configuration not stated)	x	x	x	x	x	1%
O=c1cc(CN2CCN(CCO)CC2)c2cc3c(cc2o1)CCC3	-4%	-4%	1%	0	i	-5%
Cc1ccc(S(=O)(=O)Nc2ccc3nc(C)sc3c2)cc1	-2%	-8%	-3%	-8	i	-1%
O=C(Nc1ccc2nc(SCC(=O)N3CCOCC3)sc2c1)c1ccccc1Cl	x	x	x	x	x	1%
CC(Oc1cccc(Cl)c1)C(=O)Nc1nc(-c2ccccn2)cs1 (configuration not stated)	6.5µM*	-36%	-11%	-101*	x	6%
COc1ccc(S(=O)(=O)Nc2ccccc2)cc1	20%	-20%	0%	22	i	3%
CCCCN(CC)CCCNC(=O)c1cc2c(=O)n(CC)c3ccccc3c2s1	u	u	u	-77*	u	-1%
CC(=O)c1cccc(NC(=O)c2noc3c2CCCC3)c1	x	15%	x	x	i	4%
CCOc1ccc(C2C3=C(CC(C)(C)CC3=O)N(CC(=O)O)C3=C2C(=O)CC(C)(C)C3)cc1OCC	-8%	-4%	0.82µM*	-1	u	2%
O=C(Nc1nc2ccc(C(=O)N3CCCCC3)cc2s1)C1CCCCC1	6.5µM*	16%	4.1µM*	49	i	6%

Screens deposited in PubChem by National Center for Advancing Translational Sciences (NCATS).
